Screens from PubChem BioAssay.
uPA surface inh = qHTS for Inhibitors of Cell Surface uPA Generation; Potency, µM (titrated, usually from 38.3 µM), inactives show at the highest dose activity change, negative = inhibition, actives largely listed as inhibitors; 330,000 tested, 0.31% active; cell surface uPA generation assay, qHTS; active = well fitted inhibition curve with a large enough effect; inconclusive = small, poorly fitted or top-dose-only effect; inactive = no such curve, though single readings can be large or run the other way; tested in mouse RAW 264.7 cells; also: potency is read from the fitted curve at half-maximal effect; % is scaled to controls: 0 for no effect and ±100 for the full control effect; nearly all actives have a fitted effect of over 55% in size
Vif-APOBEC3G blk = qHTS for Inhibitors of Vif-A3G Interactions: qHTS; Potency, µM (doses to about 46.1 µM), inactives show at the highest dose activity, negative = active, hits mostly inhibitors; AID 602310, 2012; DNA dC->dU-editing enzyme APOBEC-3G (Homo sapiens), Q9HC16; HeLa A3G-eYFP + Vif (tagged APOBEC3G with the HIV-1 protein that degrades it), YFP fluorescence, overnight; 410,000 tested, 0.076% active; also: potency is read from the fitted curve at half-maximal effect; % is scaled to controls: 0 for no effect and ±100 for the full control effect; nearly all actives have a fitted effect of over 60% in size
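HeLa cells stably expressing Vif and C-terminally eYFP-tagged A3G, seeded overnight at 37 deg C, then exposed to compound by pintool overnight at 37 deg C. Rise in yellow fluorescence (Ex 488/Em 500-530, Acumen) marks blocked Vif-driven A3G degradation.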
Vif-APOBEC3F blk = qHTS for Inhibitors of Vif-A3F Interactions: qHTS | HeLa A3F-eYFP + Vif (tagged APOBEC3F with the HIV-1 protein that degrades it), YFP fluorescence increase | 390,000 tested, 0.2% active | Potency, µM (titrated, usually from 46.1 µM), for the others: at the highest dose activity, negative = active; also: potency is read from the fitted curve at half-maximal effect; % of control where 0% means no effect; nearly all actives have a fitted effect of over 65% in size
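HeLa cells stably expressing A3F-eYFP plus Vif, plated and incubated overnight at 37 deg C, then exposed to compounds overnight at 37 deg C. Blocked degradation read as raised yellow fluorescence (Ex 488/Em 500-530).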
MBNL1-CUG inh = qHTS Assay for Inhibitors of MBNL1-poly(CUG) RNA binding; Muscleblind-like protein 1 (Homo sapiens), Q9NR56; TR-FRET MBNL1-His/biotin-(CUG)12 binding, 665/545 ratio; Potency, µM (titrated, usually from 57.5 µM), without a hit: at the highest dose activity change, negative = inhibition, hits mostly inhibitors; 280,000 tested, 0.036% active; active = well fitted inhibition curve with a large enough effect in the signal ratio, with a control signal flat, not every such curve was filed as active; inconclusive = small, poorly fitted or top-dose-only effect, or effect the other way, or a change in a side signal; inactive = no such curve, though single readings can be large or run the other way; the % refers to the signal ratio; also: potency is read from the fitted curve at half-maximal effect; % is scaled to controls: 0 for no effect and ±100 for the full control effect
Target sequence (Q9NR56 whole entry, looked up): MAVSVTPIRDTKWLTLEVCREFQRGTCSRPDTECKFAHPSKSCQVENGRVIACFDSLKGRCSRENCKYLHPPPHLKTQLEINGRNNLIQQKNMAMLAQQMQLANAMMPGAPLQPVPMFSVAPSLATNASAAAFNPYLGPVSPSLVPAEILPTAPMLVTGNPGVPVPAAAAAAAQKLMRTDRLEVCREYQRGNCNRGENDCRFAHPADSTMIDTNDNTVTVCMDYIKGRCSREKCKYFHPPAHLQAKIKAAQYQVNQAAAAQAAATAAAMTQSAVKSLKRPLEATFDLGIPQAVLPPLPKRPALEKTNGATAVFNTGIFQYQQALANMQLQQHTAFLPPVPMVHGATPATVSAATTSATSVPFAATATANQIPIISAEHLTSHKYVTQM
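Ratiometric TR-FRET (665 over 545 nm, excitation 340 nm) tracks disruption of MBNL1-His/biotin-(CUG)12 complex after 60 min at room temperature, with compounds at 92 nM to 58 uM final.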
BCR signal inh = qHTS Assay to Find Inhibitors of Chronic Active B-Cell Receptor Signaling | 340,000 tested, 0.05% active | Potency, µM (highest dose often 46.1 µM), for the others: at the highest dose activity change, negative = inhibition, most hits filed as inhibitors | ABC-DLBCL IkBa-CBG/CBR reporter, luminescence ratio, 4 h; active = well fitted inhibition curve with a large enough effect in the signal ratio, with a control signal flat, not every such curve was filed as active; inconclusive = small, poorly fitted or top-dose-only effect, or effect the other way, or a change in a side signal; the % refers to the signal ratio;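 also: potency is read from the fitted curve at half-maximal effect; plate controls were basal doxycycline-induced cells for no effect and cells given 10 µM MG132 for full effect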
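TMD8 human ABC-DLBCL cells with doxycycline-inducible IκBα–green luciferase fusion and unfused red luciferase, in 0.5% FBS medium; compounds up to 46 uM, 4 h at 37C. Green/red luminescence ratio, filter-overlap corrected, fitted to concentration-response curves.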
TCR act = Activators of T cell receptors: qHTS campaign. AID 504894, 2011. primary human leukocytes, anti-CD3, IL-2 HTRF, 48 h. Potency, µM (series often up to 9.22 µM), for the others: at the highest dose activation of IL-2 secretion, usual class: activators. 330,000 tested, under 10 active; also: % of control where 0% means no effect
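Human primary leukocytes + a-CD3 beads + cpd, 48 hr; IL-2 in supernatant by HTRF (ex 320nm / em 665nm). No co-stimulatory signal supplied.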
An asterisk follows results filed as active; ! = repeats disagree; [ ] = dose if it differs, or a comment. Shown are actives, neighbours in structure and some others; about 0.54% of the full set was active somewhere. Unless noted, calls follow the shape of the dose curve; as a rule, active = well fitted curve in the direction sought with a large enough effect; inconclusive = small, poorly fitted or top-dose-only effect, or another doubt; inactive = no such curve, though single readings can be large; an effect the other way counts as inactive or inconclusive.

O=C(Cc1ccc(OCCCCc2ccccc2)cc1)NO was read as Vif-APOBEC3G blk 7%.
`O=C(c1ccccc1)c1cc([N+](=O)[O-])ccc1N1CCOCC1` gave uPA surface inh -11%, Vif-APOBEC3G blk inconclusive, Vif-APOBEC3F blk -23%, MBNL1-CUG inh inconclusive, BCR signal inh inconclusive and TCR act 0%[46.1 µM].
`O=C1c2cccc3c([N+](=O)[O-])ccc(c23)C(=O)N1c1ccccn1` gave uPA surface inh -11%, Vif-APOBEC3G blk 12%, Vif-APOBEC3F blk 13µM*, MBNL1-CUG inh inconclusive, BCR signal inh inconclusive and TCR act 6%.
For COc1cc(OC)c2c(-c3cccc(-c4ccc(NC(C)=O)cc4)c3)cc(=O)oc2c1 the results were uPA surface inh inconclusive, Vif-APOBEC3G blk -22%, Vif-APOBEC3F blk -13%, BCR signal inh inconclusive and TCR act 1%[46.1 µM].
c1cc2c(cc1Cc1cncc(Cc3ccc4c(c3)OCO4)c1)OCO2 was read as Vif-APOBEC3G blk -2%.
`COC1=C(Br)C(=O)c2ncccc2C1=O` gave uPA surface inh -10%, Vif-APOBEC3G blk -18%, Vif-APOBEC3F blk 11µM* and TCR act 1%.
O=C(COc1ccccc1C(=O)Nc1ccccc1F)Nc1ccc(Br)cc1 was read as Vif-APOBEC3G blk 1%.
`CCN1/C(=C\C=C(C(C)=O)C(C)=O)Sc2ccccc21` gave uPA surface inh -1%, Vif-APOBEC3G blk 22µM*, Vif-APOBEC3F blk 22µM*, MBNL1-CUG inh inconclusive, BCR signal inh -26% and TCR act -2%.
C[C@H]1C=CC(=O)O[C@H]1c1ccccc1 was read as uPA surface inh 2.5µM*, Vif-APOBEC3G blk -18%, Vif-APOBEC3F blk 8% and TCR act 10%.
N#C/C(=C/c1ccc(N2CCCCC2)o1)c1cccc(F)c1 was read as Vif-APOBEC3G blk inconclusive, Vif-APOBEC3F blk 10µM*, MBNL1-CUG inh 6%, BCR signal inh inconclusive and TCR act 1%.
For Cc1cc2ncc(-c3ccc(Cl)cc3)c(N)n2n1 the results were uPA surface inh 3.5µM*, Vif-APOBEC3G blk 1%, Vif-APOBEC3F blk 0%, MBNL1-CUG inh -16%, BCR signal inh -4% and TCR act 3%.
For COc1ccc(CCSc2n[nH]c(C(C)C)n2)cc1 the results were Vif-APOBEC3G blk 0%.
CCOC(=O)N1CCC(Nc2nc3ccccc3nc2NS(=O)(=O)c2ccc(Cl)cc2)CC1 was read as uPA surface inh -9%, Vif-APOBEC3G blk -2%, Vif-APOBEC3F blk 32µM*, MBNL1-CUG inh 11%, BCR signal inh inconclusive and TCR act -9%.
Screening COc1cc(N/N=C/c2ccc(N(C)C)cc2)ncn1 returned uPA surface inh 3.5µM*, Vif-APOBEC3G blk 0%, Vif-APOBEC3F blk 2%, MBNL1-CUG inh 21%, BCR signal inh inconclusive and TCR act -6%.
CC(C)C[C@H](NC(=O)[C@H](Cc1ccccc1)n1c(=O)[nH]c2ccccc2c1=O)C(=O)N1CCC(C(=O)O)CC1 was read as uPA surface inh 8%, Vif-APOBEC3G blk 1%, Vif-APOBEC3F blk 6%, MBNL1-CUG inh 10%, BCR signal inh 6% and TCR act 1%.
